In PubChem BioAssay AID1529 (NMMLSC, 2009):
Out of some 290,000 compounds screened, about 4,200 (1.4%) were called active.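 The calls were made as follows: active = binding response more than 3 SD above or below the average of its plate-row segment, actives on both sides; inconclusive = wells at one plate position flagged as instrument error; inactive = the rest.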 Only a selection was taken, and actives are over-represented in it overall.

Molecular target: Mitogen-activated protein kinase kinase kinase 3 (Homo sapiens) (UniProt Q99759)
Sequence (Q99759 whole entry, looked up): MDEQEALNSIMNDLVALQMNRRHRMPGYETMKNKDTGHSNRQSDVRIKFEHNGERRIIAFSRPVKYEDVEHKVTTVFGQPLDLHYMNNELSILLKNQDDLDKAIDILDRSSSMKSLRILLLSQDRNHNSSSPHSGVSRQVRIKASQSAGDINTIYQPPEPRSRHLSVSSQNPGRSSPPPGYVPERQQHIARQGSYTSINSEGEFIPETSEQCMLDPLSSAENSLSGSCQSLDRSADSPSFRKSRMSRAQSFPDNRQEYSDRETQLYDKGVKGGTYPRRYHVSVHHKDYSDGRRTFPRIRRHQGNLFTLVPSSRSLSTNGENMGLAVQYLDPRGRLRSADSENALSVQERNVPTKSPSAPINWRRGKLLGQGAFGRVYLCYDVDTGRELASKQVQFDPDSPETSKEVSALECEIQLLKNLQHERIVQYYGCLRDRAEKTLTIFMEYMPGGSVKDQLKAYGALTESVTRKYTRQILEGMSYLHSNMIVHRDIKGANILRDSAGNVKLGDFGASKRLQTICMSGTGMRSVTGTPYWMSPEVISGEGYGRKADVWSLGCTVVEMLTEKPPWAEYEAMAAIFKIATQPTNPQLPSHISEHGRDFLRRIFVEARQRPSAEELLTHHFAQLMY
Test: modulators of MEKK3-MEK5 PB1 binding, primary screen, biochemical, wildtype MEKK3, multiplex bead flow cytometry, Alexa488-MEK5 (AID 1529);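 also: Alexa488 bead fluorescence after subtracting the streptavidin-only scavenger bead signal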
Settings: bead-based flow cytometry, Alexa488-MEK5 binding to MEKK3; at 10 µM; actives lie on both sides; 0 = blocked by unlabeled MEK5, 100 = vehicle

Binding response (% of control), inactive:
CCc1nnc(NC(=O)c2c(O)c3c([nH]c2=O)CCCC3)s1 105%, CCOc1ccccc1C1C(C(=O)OC)=CN(C)C=C1C(=O)OC 102%, Cc1ccc(-n2c(SCC(=O)N3c4ccccc4Sc4ccccc43)nnc2-c2ccncc2)cc1 97%, Cc1ccccc1-n1c(C)cc(/C=C2\NC(=O)NC2=O)c1C 57%, CCOC(=O)c1c(-c2ccccc2)oc2cc(Br)c(O)c(C=O)c12 98%, O=C(Cc1c(F)cccc1Cl)N1CCN(C(=O)c2ccco2)CC1 103%, CCOC(=O)C1CCN(C(=O)CN2C(=O)c3cccnc3Oc3ccc(C)cc32)CC1 103%, Cc1cccn2c(=O)c(/C=C3\SC(=S)N(CC(C)C)C3=O)c(NCCCOC(C)C)nc12 66%, Cc1cc(C)cc(N(CC(=O)N2CC=C(c3ccccc3)CC2)S(=O)(=O)c2c(C)noc2C)c1 112%, N#C/C(=C/c1ccc(N2CCOCC2)o1)C(=O)N1CCOCC1 94%, CC1Cc2ccccc2N1C1=CC(=O)CC(C)(C)C1 (stereo unspecified) 100%, CC(NC(=O)c1cc2cc(Cl)ccc2oc1=N)c1ccccc1 (stereo unspecified) 100%, CCOC(=O)/C(C#N)=C/c1ccc(N2CCCCC2)cc1 99%, CCOC(=O)c1cc(S(=O)(=O)NCCc2ccc(OC)c(OC)c2)cn1C 100%, Cn1c(SCC(=O)N2CCCC2)nnc1-c1ccc2c(c1)OCO2 100%, C=C(C)C1CC=C(C)/C(=N/NC(=O)CCCNc2cccc(C)c2)C1 (stereo unspecified) 97%, O=C(Nc1ccc(O)cc1)c1ccc(NC(=O)c2ccco2)cc1 101%, CCc1nc2nc(C)c(NS(=O)(=O)c3ccc4c(c3)CCCC4)c(=O)n2[nH]1 101%, Cc1c(C(=O)N2CCCC2)c(S(=O)(=O)NCC(C)c2ccccc2)c(C)n1C (stereo unspecified) 101%, CCc1noc(C)c1C(=O)N1CCCC(N2CCN(c3ccc(F)cc3)CC2)C1 (stereo unspecified) 91%

Binding response (% of control), active:
COc1ccc(Cl)cc1NC(=O)CCS(=O)(=O)c1ccc(Br)cc1 80% [inhibitor], CN1C(=O)/C(=C\c2ccc(-c3ccccc3)o2)SC1=S 46% [inhibitor], COc1cccc(/C(C)=N/Nc2ncc(Cl)cc2Cl)c1 135%, Cc1cn(COC/C=C/c2ccccc2)c(=O)[nH]c1=O -2% [inhibitor], CCOC(=O)c1sc2nc(C)nc(SCC(N)=O)c2c1C 132%, Cc1nn(-c2ccccc2)c(NC(=O)c2cccs2)c(-c2ccc(Cl)cc2)c1=O 162%
